# According to paper PMC4552634, “A New Set of Chemical Starting Points with Plasmodium falciparum Transmission-Blocking Potential for Antimalarial Drug Discovery” (PLoS ONE, 2015):
# Hit rate of the full screen: of about 13,000 compounds, about 3,200 (25%) showed an effect of 50% or more. The list shows a part of the results.
# Test system: P. falciparum stage V gametocytes
# Parameters: BacTiter-Glo ATP luminescence viability of purified stage V gametocytes in 384-well plates, per cent inhibition versus DMSO
# Settings: 48 h, 5 µM; inhibitor
row,Compound,% Inhibition [%]
1,CNCCNCc1cccc(-c2ccc(-c3nc4cc(C(F)(F)F)ccc4[nH]3)s2)c1.O=C(O)C(F)(F)F [TCMDC-132830],50.68
2,OCCN1CCN(C(=S)NC2CCCCC2)CC1 [TCMDC-123848],-10.92
3,Cc1cccc2nc(-c3cccc(-c4ccc(NC(=O)NC5CC5c5ccccc5)cc4)c3)[nH]c12 (stereo not shown) [TCMDC-133252],-20.42
4,Cc1cc(-c2cccc3c(NC(=O)N4CCc5cc6nccc(N7CCN8CCC[C@H]8C7)c6cc54)cccc23)cc(C)n1 [TCMDC-139794],-14.58
5,Oc1ccccc1CN1CCC(CCOC(c2ccccc2)c2ccc(Cl)cc2)CC1 (stereo not drawn) [TCMDC-136039],23.64
6,N#Cc1ccc(C(=O)Nc2ccc(Cl)c(N3CCN(CCc4ccccc4)CC3)c2)cc1 [TCMDC-133534],-15.74
7,CC(C)(CN)c1nc(-c2ccc(Cl)c(O)c2)c(-c2ccncc2)[nH]1 [TCMDC-140369],-60.83
8,Cc1ccc(O)cc1Nc1c(C(N)=O)cnc2ccc(-c3cncs3)cc12 [TCMDC-138565],46.98
9,Oc1cccc2c1CC(NCc1ccccc1)CC2 (stereo not drawn) [TCMDC-137987],8.096
10,Nc1ccc2[nH]cc(C3CCN(CC4CCC(NC(=O)/C=C/c5ccc(Cl)c(Cl)c5)CC4)CC3)c2n1 (stereo not shown) [TCMDC-140064],97.26
11,O=c1cc(NCCCNCc2cc(C(F)(F)F)ccc2F)[nH]c2ccccc12 [TCMDC-139423],-83.26
12,O=C(NC1CCC(CN2CCC(c3c[nH]c4ccccc34)CC2)CC1)c1cc2cccc([N+](=O)[O-])c2[nH]1 (stereo not shown) [TCMDC-139879],95.83
13,CNC(=O)Cc1ccc(C(=O)Nc2cccc(-c3cccc(-c4nc5c(C)cccc5[nH]4)c3)c2)cc1 [TCMDC-137075],-29.46
14,Oc1ccc(CCNCCCCCCNCCc2ccc(Cl)c3ccccc23)cc1O [TCMDC-131271],123.4
15,Cc1ccc(-c2nnc3c4ccccc4c(C)nn23)cc1S(=O)(=O)N1CCN(CCO)CC1 [TCMDC-124482],63.32
16,c1cncc(NCc2ccc(-c3cc4ccncc4cc3OC3CCNCC3)s2)c1 [TCMDC-134161],28.32
17,NC(N)=NC(=O)Nc1ccc(Cl)c(Cl)c1 [TCMDC-124295],-4.176
18,COc1cc2nc(Cl)nc(Nc3ccncc3)c2cc1OC [TCMDC-123606],31.62
19,CCC(C)(C)c1ccc(OCCCC(=O)Nc2ccc(Cl)c([N+](=O)[O-])c2)c(C(C)(C)CC)c1 [TCMDC-125721],-38.1
20,CC1(C)N=C(N)N=C(N)N1c1ccc(I)cc1 [TCMDC-124271],5.763
21,O=C(/C=C/c1ccc(Cl)c(Cl)c1)NCCCCCN1CCC(NC(=O)c2ccc3ccccc3c2)CC1 [TCMDC-135869],-22.99
22,O=C(N/C(=C/c1cccc([N+](=O)[O-])c1)c1nc2ccccc2[nH]1)c1cccc(Br)c1 [TCMDC-123667],25.9
23,CN1CCN(c2ccnc3ccc(NC(=O)Cc4ccc(OCc5ccccc5)cc4)cc23)CC1 [TCMDC-139349],24.22

row,Compound,% Inhibition [%]
1,CC1(C)[C@H]2CC[C@@H](CNc3nc(NCCc4cnc[nH]4)nc(NCc4cc(F)ccc4F)n3)[C@@H]1C2 [TCMDC-139317],-2.684
2,c1ccc(-c2nc(NC3CCCCC3)cc(C3CC3)n2)nc1 [TCMDC-125825],105.2
3,c1cc(CN2CCC(CCN3CCCCC3)CC2)cc(-c2csc(-c3nc4ccccc4[nH]3)c2)c1 [TCMDC-133919],95.43
4,CN1CC=C(c2c[nH]c3ccc(Oc4ccccc4)cc23)CC1 [TCMDC-138966],12.83
5,OC(CNCc1ccco1)Cn1c2ccc(Br)cc2c2cc(Br)ccc21 (stereo not shown) [TCMDC-124071],6.388
6,CCCCN1CCN(CC(O)CNC(=O)Nc2ccc(Cl)cc2)CC1 (stereo not shown) [TCMDC-134646],4.082
7,N#Cc1c(N2CCN(c3ccc(F)cc3)CC2)nc(N)c2c(N)nc3c(c12)CC(=O)N3C1CC1 [TCMDC-124490],43.84
8,N=C(N)Nc1nc(-c2ccc(NC(=O)Nc3cccc(-c4csc(NC(=N)N)n4)c3)cc2)cs1 [TCMDC-139559],111.8
9,CC1(C)N=C(N)N=C(N)N1OCCCNC(=O)c1ccc([N+](=O)[O-])cc1 [TCMDC-131666],6.997
10,O=C(Nc1ccc(-c2cccc(-c3nc4ccccc4[nH]3)c2)cc1)Nc1ccsc1 [TCMDC-133220],7.696
11,CCN(CC)CCN(Cc1ccc(-c2ccc(C(F)(F)F)cc2)cc1)C(=O)Cn1c(CCc2ccc(F)c(F)c2)nc(=O)c2ccccc21 [TCMDC-140948],78.31
12,CC(=NNc1nc2ccccc2s1)c1ccccn1 [TCMDC-124267],64.52
13,COc1cccc(C(C)(C)NC[C@@H](O)[C@H](Cc2ccccc2)NC(=O)c2cc(C3CCCC3)cc(N3CCCCS3(=O)=O)c2F)c1 [TCMDC-135510],45.23
14,O=C(/C=C/c1ccc(Cl)c(Cl)c1)NCCCCCN1CCCN(C(=O)Nc2ccc(Cl)c(C(F)(F)F)c2)CC1 [TCMDC-135762],-47.47
15,NC1=NC(c2ccccc2)(c2ccccc2)C(=O)N1CCCCc1ccccn1 [TCMDC-132209],-31.55
16,O=C(Nc1ccc(C(F)(F)F)cc1)c1cccc(S(=O)(=O)NC2CCN(Cc3ccccc3)C2)c1 (stereo not shown) [TCMDC-132484],-13.38
17,COc1ccc(NC(=O)[C@H](CC(C)C)Nc2cc(C)nc(NCC3CCCCC3)n2)cc1 [TCMDC-134917],-43.94
18,CCCCN(CCCC)CCNC(=O)c1cc(OC(F)(F)F)ccc1O [TCMDC-141130],-10.84
19,CN(C)Cc1cccc(-c2ccc(NC(=O)c3ccc4c(=O)n(C5CCCCC5)cnc4c3)cc2)c1 [TCMDC-132367],-36.18
20,COc1cc(C2=NN(S(=O)(=O)c3c(Cl)cc(Cl)cc3Cl)CCCC2)ccc1Cl [TCMDC-136212],-48.52
21,c1ccc2c(c1)ncc1c3ccccc3[nH]c21 [TCMDC-131258],-7.104
22,CN1CCN(CCCN(Cc2cccc(-c3ccc(CNCc4ccc5c(c4)OCO5)cc3)c2)C(=O)CCC2CCCC2)CC1 [TCMDC-140557],65.31
23,Cc1ccc(S(=O)(=O)NC2=NC(C)(C)N(OCc3ccc(Cl)c(Cl)c3)C(N)=N2)cc1 [TCMDC-131711],22.12

row,Compound,% Inhibition [%]
1,CCCCCC(C)N=C(Nc1ccc(C#N)cc1O)Nc1cccc(Cl)c1Cl (stereo not shown) [TCMDC-140222],-21.37
2,CC(C)(C)c1ccc(C(=O)Nc2cccc(Nc3c(C(=O)NCc4cccc(C(F)(F)F)c4)cnc4c(O)cccc34)c2)cc1.O=C(O)C(F)(F)F [TCMDC-139610],57.39
3,CC(C)(C)C1CCC(CC2=C(C(=O)O)c3ccccc3C2=O)CC1 (stereo not shown) [TCMDC-137496],8.625
4,CC1(C)N=C(N)N=C(N)N1c1cc(Cl)c(Cl)c(Cl)c1 [TCMDC-137508],-8.001
5,Brc1ccc(Nc2nc(NCC3CCCO3)c3ccccc3n2)cc1 (stereo not shown) [TCMDC-124563],15.52
6,O=C(Nc1ccc(-c2ccccc2)cc1)Nc1cccc(Cn2nc(Cl)c(N3CCCNCC3)cc2=O)c1 [TCMDC-141695],3.325
7,Cc1cccc2nc(-c3ccc(-c4ccc(NC(=O)CN5CCN(C)CC5)cc4)s3)[nH]c12 [TCMDC-136987],-6.57
8,CCC(NCc1ccc(-c2cncc(C(=O)NCC(C)C)c2)cc1)c1ccccc1 (stereo not drawn) [TCMDC-134237],15.84
9,COc1ccc(CN2CCC(N3CCc4cc(NC(=O)c5cc(C)on5)ccc43)C2)cc1Cl (stereo not shown) [TCMDC-135080],-33.25
10,CCCCN1C(=O)C(c2ccccc2)(c2ccccc2)N=C1N [TCMDC-142007],12.88
11,O=c1[nH]c(=O)n2c(nc3ccccc32)[nH]1 [TCMDC-131695],19.78
12,CCc1ccc(NC(=O)c2cccc(CN3CCCN(CC4CCCCC4)CC3)c2)cc1 [TCMDC-135988],-39.09
13,O=C(Nc1nccs1)c1cn(-c2ccccc2)nc1-c1ccc(Cl)s1 [TCMDC-123623],9.788
14,OCCOCn1cnc2cnc(N[C@H]3OC[C@H](O)[C@@H](O)[C@@H]3O)nc21 [TCMDC-138106],14.1
15,C=C1C(C(=O)OCC)=CN(CC)c2cc(O[C@@H]3CCN(C(=O)OC(C)(C)C)C3)ccc21 [TCMDC-135647],15.51
16,COC(=O)C(C)(C)Cc1c(SC(C)(C)C)c2cc(C(C)C)ccc2n1Cc1ccc(Cl)cc1 [TCMDC-131973],5.735
17,CCCN(Cc1ccc(C)cc1)Cc1cc(=O)c2cc(Cl)ccc2[nH]1 [TCMDC-124741],52.71
18,Oc1ccccc1CNC1CCCCC1NCc1ccccc1O (stereo not shown) [TCMDC-138468],62.18
19,CN(C)Cc1cc2c(O)c(Cc3ccccc3)ccc2o1 [TCMDC-124091],7.975
20,Cc1cc(Cl)c(S(=O)(=O)N2CCc3ccccc32)cc1OCC(=O)NC1CCCCC1 [TCMDC-124369],-19.22
21,CN1CCCC(CN2CCN(Cc3ccc(-c4ccc(-c5nc6ccccc6[nH]5)s4)cc3)CC2)C1 (stereo not drawn) [TCMDC-133889],85.26
